# Experimental data published in the supplement of paper PMC12636033.
# ± gives the standard deviation of the averaged measurements. Over roughly 33,000 sequences, “E-score (rank enrichment, -0.5 to 0.5)” has its median near -0.0043; the highest 2% begin near 0.24. The list comes from a sample in which the highest values are over-represented; it also holds similar and randomly drawn sequences.
# Test system: 2Sp-muMax20 (muMax20 with two 2,6-bis(methyl)pyridine Cys staples)
# Assay: PBM 8-mer E-score (E-score (rank enrichment, -0.5 to 0.5)); higher = stronger preferential binding
# Protocol: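 Protein binding microarray (universal PBM chip covering all 10-mers in fixed probe flanks) with chemically synthesized human Max(13-93) bHLH-LZ analogs (not full-length Max) bearing noncanonical residues (hArg, Tha, Aib, Nle at 65) and aromatic Cys staples. Read-out per 8-mer (and its reverse complement): E-score (rank-based enrichment, -0.5 to 0.5) and Z-score of median probe intensity.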
row,Sequence,PBM 8-mer E-score
1,CAGGAACC,-0.307 ± 0.049
2,ACGTGTAC,0.132 ± 0.017
3,ACCACTTC,0.0215 ± 0.0022
4,ATAATATG,0.185 ± 0.062
5,AGCGTGCG,0.178 ± 0.02
6,AAACTTAT,0.203 ± 0.022
7,CTATCCTC,0.0112 ± 0.011
8,ATGTAATA,0.278 ± 0.0077
9,CCCATAGA,0.11 ± 0.015
10,GTAAGTTA,0.0283 ± 0.0067
11,TGTTTAAA,0.278 ± 0.015
12,CACAATAA,0.0537 ± 0.028
13,GGACGCAA,0.0641 ± 0.04
14,ACAGATGT,0.0497 ± 0.021
15,GGCCGTAC,0.0557 ± 0.032
16,GCGCCCCA,0.135 ± 0.0094
17,TAATCCAA,0.256 ± 0.031
18,AAGGCATT,-0.0085 ± 0.05
19,AGCACATC,0.0563 ± 0.062
20,ACGTGGAC,0.208 ± 0.053
21,CTATGTGA,0.148 ± 0.044
22,AGACCGAG,-0.0567 ± 0.059
23,AGGTGGGA,0.0626 ± 0.1
24,CGGCCTTC,-0.124 ± 0.097
25,ATAATTCG,0.221 ± 0.06

row,Sequence,PBM 8-mer E-score
1,GCATAGTA,0.273 ± 0.032
2,CGCTCCGC,-0.154 ± 0.17
3,CAATAATA,0.247 ± 0.045
4,ATTGTACA,0.26 ± 0.016
5,ACCATATA,0.23 ± 0.082
6,GCAACCGA,-0.233 ± 0.078
7,ATATTATA,0.268 ± 0.047
8,CTATAAAA,-0.0627 ± 0.04
9,CCTAATTA,0.0904 ± 0.21
10,ACTTTTGG,0.145 ± 0.018
11,GAATCCAA,0.132 ± 0.0084
12,ATTATAGA,0.0771 ± 0.056
13,ATTAGCTC,0.0373 ± 0.031
14,GACCTGCC,-0.149 ± 0.014
15,ATCTCACA,0.141 ± 0.066
16,AGTCATAG,0.0709 ± 0.034
17,CATATAAC,0.228 ± 0.076
18,AGGTCTCC,-0.0447 ± 0.033
19,ACCCACCA,0.178 ± 0.043
20,GTTAACAA,0.239 ± 0.026
21,TATTCAAA,0.197 ± 0.036
22,ATCGGCCG,-0.187 ± 0.13
23,AGTCACGC,0.26 ± 0.037
24,CTTCTACA,-0.0255 ± 0.032
25,GATCTATA,-0.0283 ± 0.079

row,Sequence,PBM 8-mer E-score
1,TCCCCCAA,-0.174 ± 0.034
2,CGCAAAAA,-0.00934 ± 0.005
3,CGTGCACG,0.338 ± 0.0045
4,CATAATCA,0.122 ± 0.058
5,GTTGATTA,0.25 ± 0.057
6,AGTAATGG,0.122 ± 0.043
7,CTGCATGC,0.0733 ± 0.071
8,GATATATC,0.102 ± 0.037
9,ATATAACA,0.184 ± 0.057
10,GCAGATAC,0.04 ± 0.079
11,CAGAGGTC,-0.182 ± 0.051
12,ATTTACGA,0.0937 ± 0.12
13,ACGAGGTC,0.0484 ± 0.023
14,GTATGACA,0.158 ± 0.0027
15,AACGCGCA,0.0173 ± 0.051
16,ACGAACTA,-0.0202 ± 0.1
17,AGCGTAAC,0.041 ± 0.14
18,ACTCGCTG,-0.155 ± 0.038
19,ATACAAAA,0.359 ± 0.0063
20,CACACACC,-4e-05 ± 0.065
21,CTTCTTTA,0.245 ± 0.01
22,CCATTCGC,-0.13 ± 0.11
23,CAGTACTA,0.128 ± 0.056
24,CAAAGCTG,0.0649 ± 0.017
25,CGAATCAA,0.241 ± 0.054

row,Sequence,PBM 8-mer E-score
1,ACGCGCGT,0.397 ± 0.0075
2,AGAATGCA,0.0925 ± 0.055
3,AGGCTCAC,-0.168 ± 0.071
4,CCTACACG,-0.0918 ± 0.0064
5,CCATCTTA,-0.102 ± 0.052
6,AGGGTGGC,0.0126 ± 0.068
7,GAAGGAGA,0.246 ± 0.023
8,GTGATGTA,0.268 ± 0.018
9,AACCCCAA,0.249 ± 0.062
10,TTAACTAA,0.248 ± 0.0099
11,CTAAATAA,0.126 ± 0.07
12,ATTTTATA,0.264 ± 0.03
13,ACATATGG,0.0892 ± 0.04
14,ATCATATG,0.138 ± 0.065
15,ATGCTTTA,0.138 ± 0.081
16,CTAACTAA,0.0344 ± 0.032
17,GGCTCAAC,-0.0877 ± 0.06
18,GACTAGTA,0.223 ± 0.033
19,GATTGATA,0.115 ± 0.015
20,CACGTGCG,0.4142 ± 0.0019
21,AAGCTGCT,-0.0983 ± 0.048
22,AAGGCGAG,-0.114 ± 0.11
23,AATGCATT,0.356 ± 0.017
24,CTGCAATA,0.0295 ± 0.0051
25,TATGTGAA,0.308 ± 0.017

row,Sequence,PBM 8-mer E-score
1,GCATGGGA,-0.0247 ± 0.032
2,CACAGCGG,-0.125 ± 0.059
3,CTTGATAA,0.0868 ± 0.0083
4,GAGGGCAA,0.00807 ± 0.048
5,CTAAATTA,-0.0028 ± 0.045
6,ACTGCTTC,-0.0855 ± 0.012
7,CACATGAA,0.138 ± 0.035
8,GCCACCCC,-0.0325 ± 0.055
9,GTTGAAGA,0.0675 ± 0.033
10,ACCGCGTG,0.284 ± 0.038
11,CGCCCCAG,0.0339 ± 0.02
12,AACACGTC,0.0953 ± 0.04
13,ATGCGGTC,-0.0281 ± 0.033
14,ATGCGCAA,0.184 ± 0.017
15,ACCCCAGA,0.102 ± 0.066
16,GAGCTCAC,0.0534 ± 0.12
17,TAACCTCA,-0.00886 ± 0.051
18,GTGCCCAC,-0.0178 ± 0.036
19,TCACAAAA,0.0933 ± 0.021
20,ACCTAAGT,-0.0381 ± 0.043
21,ACGCACGT,0.277 ± 0.0066
22,AACATGCG,0.253 ± 0.035
23,CGCGTGTA,0.238 ± 0.04
24,AATTGATC,0.0176 ± 0.058
25,ATACGTAT,0.339 ± 0.022

row,Sequence,PBM 8-mer E-score
1,AAGGGGCG,-0.00545 ± 0.089
2,AAAATGAA,0.135 ± 0.0098
3,ATTGTATA,0.2422 ± 0.0019
4,CAGAGATC,-0.137 ± 0.014
5,CGCAACCA,0.0737 ± 0.021
6,CGTGGGTA,0.0577 ± 0.045
7,AACGTTGG,-0.0574 ± 0.07
8,GCCGCAGA,-0.0428 ± 0.041
9,TTAGTCAA,-0.0593 ± 0.046
10,AATTAATC,0.207 ± 0.009
11,CGACCATC,-0.0509 ± 0.089
12,TCCAACGA,-0.0483 ± 0.18
13,CCGGCAGA,-0.154 ± 0.1
14,ATACTGAT,0.2387 ± 0.00027
15,GATGAATA,0.201 ± 0.093
16,ATTATATA,0.199 ± 0.014
17,CCAGAGAC,-0.05 ± 0.076
18,CTTTTTCA,0.0855 ± 0.061
19,GCCCCACA,0.223 ± 0.042
20,CAAATTTC,0.236 ± 0.031
21,ACACCATC,0.0694 ± 0.0049
22,CACAACGG,-0.145 ± 0.066
23,GCCCCACC,0.237 ± 0.039
24,ACCACGCG,0.363 ± 0.023
25,GACGGAAA,0.0756 ± 0.07

row,Sequence,PBM 8-mer E-score
1,ATTAATAA,0.224 ± 0.12
2,GATCATGA,0.139 ± 0.016
3,CACATTCG,0.00422 ± 0.036
4,GATTCACA,0.0451 ± 0.093
5,GCCTCAAC,0.0347 ± 0.072
6,CGTATACC,-0.132 ± 0.077
7,TCTGAAAA,-0.037 ± 0.13
8,CTTTCCCA,-0.0651 ± 0.061
9,CGCCCACC,0.274 ± 0.055
10,CCACGCGA,0.112 ± 0.0062
11,AAACATAG,0.0784 ± 0.084
12,CTAACCAC,-0.0501 ± 0.043
13,AGCACCGA,-0.129 ± 0.026
14,ACGCATGG,0.13 ± 0.026
15,AGCCTAAT,0.0715 ± 0.12
16,GTAGAGAA,-0.00059 ± 0.14
17,CAATATTA,0.19 ± 0.058
18,GACATATA,0.12 ± 0.0021
19,CTATTCAA,0.266 ± 0.08
20,CTCATGTC,-0.0319 ± 0.027
21,ATTAGGTA,0.0384 ± 0.028
22,CTATATTA,0.168 ± 0.018
